Here are results for 35 targets from the supplement of paper PMC10849652.

Targets with a hit are over-represented here; the source holds about 7,900 in all. About 0.6% of all pairs of compound and target were hits.

Chain of UniProt P54652 (P54652 whole entry, looked up): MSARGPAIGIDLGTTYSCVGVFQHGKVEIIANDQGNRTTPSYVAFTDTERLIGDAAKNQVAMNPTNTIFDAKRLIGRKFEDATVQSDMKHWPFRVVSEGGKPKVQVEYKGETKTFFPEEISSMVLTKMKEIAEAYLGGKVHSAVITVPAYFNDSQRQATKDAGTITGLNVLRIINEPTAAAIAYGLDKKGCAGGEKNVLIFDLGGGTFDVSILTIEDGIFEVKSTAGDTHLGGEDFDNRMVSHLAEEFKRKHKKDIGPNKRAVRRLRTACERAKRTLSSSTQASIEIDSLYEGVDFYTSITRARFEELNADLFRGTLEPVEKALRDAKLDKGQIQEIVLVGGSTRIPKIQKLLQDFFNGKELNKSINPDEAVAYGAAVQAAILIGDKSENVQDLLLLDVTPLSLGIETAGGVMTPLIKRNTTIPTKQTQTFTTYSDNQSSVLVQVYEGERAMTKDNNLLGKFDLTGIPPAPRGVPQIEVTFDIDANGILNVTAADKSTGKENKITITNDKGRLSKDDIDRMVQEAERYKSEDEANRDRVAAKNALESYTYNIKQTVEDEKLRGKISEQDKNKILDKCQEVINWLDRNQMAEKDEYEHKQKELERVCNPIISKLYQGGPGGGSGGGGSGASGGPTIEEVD
Chain of UniProt P39748 (P39748 whole entry, looked up): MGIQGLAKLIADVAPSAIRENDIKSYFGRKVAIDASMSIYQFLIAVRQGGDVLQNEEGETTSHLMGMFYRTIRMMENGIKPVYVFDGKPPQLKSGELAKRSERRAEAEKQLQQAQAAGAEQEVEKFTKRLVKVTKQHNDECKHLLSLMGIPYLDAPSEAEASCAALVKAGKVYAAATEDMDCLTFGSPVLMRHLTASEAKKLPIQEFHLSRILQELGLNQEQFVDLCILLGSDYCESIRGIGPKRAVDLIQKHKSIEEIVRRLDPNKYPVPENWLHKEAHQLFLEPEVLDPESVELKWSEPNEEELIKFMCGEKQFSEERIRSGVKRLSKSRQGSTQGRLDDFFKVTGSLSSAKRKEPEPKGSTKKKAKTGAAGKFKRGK
Chain of UniProt Q96LB3 (Q96LB3 whole entry, looked up): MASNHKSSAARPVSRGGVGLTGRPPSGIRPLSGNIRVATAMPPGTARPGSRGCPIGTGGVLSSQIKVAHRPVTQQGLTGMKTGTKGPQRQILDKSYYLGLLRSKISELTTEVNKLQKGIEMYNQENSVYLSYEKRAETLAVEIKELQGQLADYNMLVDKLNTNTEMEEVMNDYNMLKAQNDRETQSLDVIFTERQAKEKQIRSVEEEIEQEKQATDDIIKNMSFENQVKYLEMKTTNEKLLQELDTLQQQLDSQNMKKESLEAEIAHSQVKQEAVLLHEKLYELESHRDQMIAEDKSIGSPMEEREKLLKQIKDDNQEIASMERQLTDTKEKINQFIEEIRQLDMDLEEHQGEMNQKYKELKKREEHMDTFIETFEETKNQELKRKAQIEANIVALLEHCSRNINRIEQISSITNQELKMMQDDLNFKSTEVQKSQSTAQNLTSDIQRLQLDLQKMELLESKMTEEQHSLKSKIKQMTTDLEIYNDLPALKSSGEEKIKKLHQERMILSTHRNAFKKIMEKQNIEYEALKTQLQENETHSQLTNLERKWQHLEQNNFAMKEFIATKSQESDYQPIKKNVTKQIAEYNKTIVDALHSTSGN
Chain of UniProt Q9Y6M1 (Q9Y6M1 whole entry, looked up): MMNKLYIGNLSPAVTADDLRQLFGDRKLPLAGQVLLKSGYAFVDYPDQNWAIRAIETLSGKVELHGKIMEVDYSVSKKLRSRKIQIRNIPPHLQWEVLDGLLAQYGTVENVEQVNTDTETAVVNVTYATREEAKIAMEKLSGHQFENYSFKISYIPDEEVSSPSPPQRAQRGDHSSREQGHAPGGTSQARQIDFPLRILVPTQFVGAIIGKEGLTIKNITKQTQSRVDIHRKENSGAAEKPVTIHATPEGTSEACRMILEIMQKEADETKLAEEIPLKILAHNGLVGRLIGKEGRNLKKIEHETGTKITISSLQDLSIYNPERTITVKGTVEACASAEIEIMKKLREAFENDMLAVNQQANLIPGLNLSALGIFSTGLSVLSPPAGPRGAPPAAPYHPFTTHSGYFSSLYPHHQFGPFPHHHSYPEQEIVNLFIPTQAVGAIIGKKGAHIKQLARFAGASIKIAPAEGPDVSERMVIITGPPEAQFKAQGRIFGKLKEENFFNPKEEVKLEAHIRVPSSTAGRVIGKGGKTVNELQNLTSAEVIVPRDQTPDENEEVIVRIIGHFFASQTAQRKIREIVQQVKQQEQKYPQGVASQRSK
Chain of UniProt I6L899 (I6L899 whole entry, looked up): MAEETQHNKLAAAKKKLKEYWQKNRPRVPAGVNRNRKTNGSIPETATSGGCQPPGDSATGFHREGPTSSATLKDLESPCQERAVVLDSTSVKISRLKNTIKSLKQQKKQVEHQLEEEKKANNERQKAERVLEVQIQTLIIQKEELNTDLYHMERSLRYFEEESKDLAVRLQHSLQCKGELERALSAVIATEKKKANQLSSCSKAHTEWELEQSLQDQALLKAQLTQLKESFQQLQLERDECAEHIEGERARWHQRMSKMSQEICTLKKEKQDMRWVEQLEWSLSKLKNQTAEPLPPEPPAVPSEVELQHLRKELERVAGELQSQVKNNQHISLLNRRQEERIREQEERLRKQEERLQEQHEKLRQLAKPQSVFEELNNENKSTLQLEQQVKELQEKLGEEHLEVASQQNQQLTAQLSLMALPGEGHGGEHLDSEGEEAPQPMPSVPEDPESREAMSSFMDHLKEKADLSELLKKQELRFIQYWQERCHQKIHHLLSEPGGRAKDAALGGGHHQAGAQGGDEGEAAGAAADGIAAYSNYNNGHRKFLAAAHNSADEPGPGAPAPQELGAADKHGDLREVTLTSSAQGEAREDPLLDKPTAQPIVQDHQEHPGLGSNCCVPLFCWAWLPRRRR
Chain of UniProt Q02790 (Q02790 whole entry, looked up): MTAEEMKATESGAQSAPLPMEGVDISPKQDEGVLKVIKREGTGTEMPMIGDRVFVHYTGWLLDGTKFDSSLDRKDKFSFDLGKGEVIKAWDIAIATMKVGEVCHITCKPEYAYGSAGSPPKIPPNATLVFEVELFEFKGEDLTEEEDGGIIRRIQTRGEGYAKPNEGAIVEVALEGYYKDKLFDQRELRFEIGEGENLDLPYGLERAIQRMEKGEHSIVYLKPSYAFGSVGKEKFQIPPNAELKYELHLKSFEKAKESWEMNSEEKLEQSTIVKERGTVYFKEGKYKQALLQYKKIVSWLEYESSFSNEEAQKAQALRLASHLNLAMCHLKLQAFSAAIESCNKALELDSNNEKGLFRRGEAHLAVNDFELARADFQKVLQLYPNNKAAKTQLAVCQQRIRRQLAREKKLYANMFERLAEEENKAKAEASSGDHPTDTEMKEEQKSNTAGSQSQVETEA
Chain of UniProt Q9H4G4 (Q9H4G4 whole entry, looked up): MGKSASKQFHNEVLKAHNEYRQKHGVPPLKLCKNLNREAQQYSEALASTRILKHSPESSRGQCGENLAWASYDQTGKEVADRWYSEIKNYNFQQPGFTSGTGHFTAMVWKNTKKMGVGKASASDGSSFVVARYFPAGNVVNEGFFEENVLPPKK
Chain of UniProt P49840 (P49840 whole entry, looked up): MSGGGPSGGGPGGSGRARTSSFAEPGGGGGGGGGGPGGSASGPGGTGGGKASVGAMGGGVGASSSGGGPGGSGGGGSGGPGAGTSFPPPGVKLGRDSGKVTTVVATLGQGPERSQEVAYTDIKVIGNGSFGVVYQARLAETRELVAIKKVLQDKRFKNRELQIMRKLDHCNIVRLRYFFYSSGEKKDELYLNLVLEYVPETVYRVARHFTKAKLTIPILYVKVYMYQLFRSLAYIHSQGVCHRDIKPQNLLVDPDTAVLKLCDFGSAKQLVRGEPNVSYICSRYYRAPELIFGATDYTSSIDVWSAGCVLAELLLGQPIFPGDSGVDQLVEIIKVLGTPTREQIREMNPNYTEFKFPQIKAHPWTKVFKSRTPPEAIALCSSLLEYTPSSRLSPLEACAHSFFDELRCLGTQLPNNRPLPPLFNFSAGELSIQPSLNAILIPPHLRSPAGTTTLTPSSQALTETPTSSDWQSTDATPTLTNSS
Chain of UniProt Q9P2H3 (Q9P2H3 whole entry, looked up): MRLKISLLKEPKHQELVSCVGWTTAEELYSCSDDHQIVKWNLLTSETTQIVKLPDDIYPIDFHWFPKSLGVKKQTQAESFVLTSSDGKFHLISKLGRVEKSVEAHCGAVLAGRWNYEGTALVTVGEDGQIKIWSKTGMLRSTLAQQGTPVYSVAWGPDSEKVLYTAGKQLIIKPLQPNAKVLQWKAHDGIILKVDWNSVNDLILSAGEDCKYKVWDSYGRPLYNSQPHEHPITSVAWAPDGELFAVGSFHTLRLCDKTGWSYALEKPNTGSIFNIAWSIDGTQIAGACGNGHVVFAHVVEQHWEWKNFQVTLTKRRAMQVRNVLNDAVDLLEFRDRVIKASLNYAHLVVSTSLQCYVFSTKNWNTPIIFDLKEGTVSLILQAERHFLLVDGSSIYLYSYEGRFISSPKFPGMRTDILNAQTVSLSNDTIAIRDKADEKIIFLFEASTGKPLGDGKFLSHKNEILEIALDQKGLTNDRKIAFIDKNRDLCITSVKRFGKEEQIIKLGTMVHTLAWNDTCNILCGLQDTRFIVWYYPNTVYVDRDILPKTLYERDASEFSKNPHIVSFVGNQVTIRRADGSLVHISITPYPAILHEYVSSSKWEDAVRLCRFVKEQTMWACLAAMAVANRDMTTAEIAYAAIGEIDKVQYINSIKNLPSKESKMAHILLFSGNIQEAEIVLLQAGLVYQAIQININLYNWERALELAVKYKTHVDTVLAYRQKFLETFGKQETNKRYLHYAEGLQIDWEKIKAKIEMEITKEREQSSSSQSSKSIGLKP
Chain of UniProt Q53FT3 (Q53FT3 whole entry, looked up): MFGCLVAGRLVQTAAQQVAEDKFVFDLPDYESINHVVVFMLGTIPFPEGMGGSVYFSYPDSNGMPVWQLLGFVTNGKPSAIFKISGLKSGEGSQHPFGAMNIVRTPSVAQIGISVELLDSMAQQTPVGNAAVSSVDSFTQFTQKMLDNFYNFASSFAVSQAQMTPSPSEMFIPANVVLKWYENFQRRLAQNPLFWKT

Compound in one assay: CC(C)C1=C2N=C(C=C(N2N=C1)NCC3=CC=CC=C3)NCCCCCCN
Briefly: log2 fold change, soluble protein after heating vs DMSO (PISA); higher = thermal stabilisation; K562 cells, 10 uM, 30 min; active = over 0.2 and 3.5 SD of the protein, either way, in both replicates (recomputed). An outline of the steps: (§1)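 Soluble protein was quantified by TMTpro 16plex LC-MS/MS after channel sums were equalised. It was obtained as the supernatant after 21,000xg for 90 min from pooled aliquots of K562 cells (2×10^6 cells/mL, 10 μM compound, 30 min) heated for 3 min across 48°C-58°C and extracted in PBS with 0.5% NP-40 at 4°C. Thermal stability values are relative to control samples and come from duplicates. They are given as log2 fold changes.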
Turning to GLCCI1 (UniProt Q86VQ1), the log2 fold change is 0.075 (inactive).

As for GSK3A (UniProt P49840), the log2 fold change is 0.011 (inactive).

Take HIST2H3A (UniProt Q71DI3): the log2 fold change is -0.225 (inactive).

As for GEMIN6 (UniProt Q8WXD5), the log2 fold change is -0.012 (inactive).

Turning to IFT80 isoform 3 (UniProt Q9P2H3), the log2 fold change was -0.113 (inactive).

Regarding FKBP4 (UniProt Q02790), the log2 fold change is -0.094 (inactive).

In the case of HIC2 (UniProt Q96JB3), the log2 fold change is -0.07 (inactive).

Consider FAM91A1 (UniProt Q658Y4), for which the log2 fold change was -0.041 (inactive).

With HIKESHI (UniProt Q53FT3), the log2 fold change was -0.007 (inactive).

For HSPA8 (UniProt E9PK54), the log2 fold change was 0.141 (inactive).

On to GTF2A2 (UniProt P52657), for which the log2 fold change is 0.051 (inactive).

With GBE1 (UniProt Q04446), the log2 fold change was -0.23 (inactive).

In the case of HMGB3 (UniProt O15347), the log2 fold change is 0.068 (inactive).

Take FANCD2 isoform 1 (UniProt Q9BXW9): the log2 fold change was -0.354 (active).

For the target HBZ (UniProt P02008), the log2 fold change is 0.102 (inactive).

GLIPR2 (UniProt Q9H4G4): the log2 fold change is -0.35 (active).

For GMEB1 (UniProt Q9Y692), the log2 fold change is -0.044 (inactive).

For HTATIP2 isoform 3 (UniProt Q9BUP3), the log2 fold change was -0.182 (inactive).

Regarding GOLPH3 (UniProt Q9H4A6), the log2 fold change is 0.31 (active).

In the case of HIP1R (UniProt O75146), the log2 fold change is -0.059 (inactive).

GCSH (UniProt P23434): the log2 fold change was -0.025 (inactive).

On to GALNT11 (UniProt Q8NCW6), for which the log2 fold change was 0.015 (inactive).

On to FDPS (UniProt P14324), for which the log2 fold change is -0.63 (active).

Regarding FEN1 (UniProt P39748), the log2 fold change was -0.393 (inactive).

As to GEMIN5 (UniProt Q8TEQ6), the log2 fold change is -0.422 (active).

Take HMG20A (UniProt Q9NP66): the log2 fold change was 0.043 (inactive).

Consider GALNT2 (UniProt Q10471), for which the log2 fold change was -0.021 (inactive).

Consider IGF2BP2 (UniProt Q9Y6M1), for which the log2 fold change was -0.249 (inactive).

With GOLGA8R (UniProt I6L899), the log2 fold change was 0.227 (inactive).

With IFT74 (UniProt Q96LB3), the log2 fold change is 0.191 (inactive).

On to HSPA2 (UniProt P54652), for which the log2 fold change was -0.441 (active).

For HNRNPK isoform 2 (UniProt P61978), the log2 fold change was -0.283 (active).

As for HNRNPH1 (UniProt P31943), the log2 fold change is -0.427 (active).

Regarding FIBP (UniProt O43427), the log2 fold change was 0.018 (inactive).

Compound in the next assay: CC(C)C[C@@H](C=O)NC(=O)[C@H](CC(C)C)NC(=O)[C@H](CC(C)C)NC(=O)OCc1ccccc1
The assay is described as above. The gist of the method: as §1
Regarding GLCCI1 (UniProt Q86VQ1), the log2 fold change was 0.017 (inactive).

Turning to GSK3A (UniProt P49840), the log2 fold change was -0.022 (inactive).

Consider HIST2H3A (UniProt Q71DI3), for which the log2 fold change is 0.18 (inactive).

On to GEMIN6 (UniProt Q8WXD5), for which the log2 fold change was -0.226 (inactive).

Consider IFT80 isoform 3 (UniProt Q9P2H3), for which the log2 fold change was 0.072 (inactive).

Consider FKBP4 (UniProt Q02790), for which the log2 fold change was 0.002 (inactive).

With HIC2 (UniProt Q96JB3), the log2 fold change was -0.03 (inactive).

In the case of FAM91A1 (UniProt Q658Y4), the log2 fold change was 0 (inactive).

HIKESHI (UniProt Q53FT3): the log2 fold change is -0.194 (inactive).

Regarding HSPA8 (UniProt E9PK54), the log2 fold change is 0.074 (inactive).

As for GTF2A2 (UniProt P52657), the log2 fold change is -0.019 (inactive).

With GBE1 (UniProt Q04446), the log2 fold change is 0.027 (inactive).

For the target HMGB3 (UniProt O15347), the log2 fold change was 0.001 (inactive).

Regarding FANCD2 isoform 1 (UniProt Q9BXW9), the log2 fold change was -0.266 (inactive).

As for HBZ (UniProt P02008), the log2 fold change is -0.019 (inactive).

In the case of GLIPR2 (UniProt Q9H4G4), the log2 fold change was 0.012 (inactive).

Take GMEB1 (UniProt Q9Y692): the log2 fold change was -0.031 (inactive).

Turning to HTATIP2 isoform 3 (UniProt Q9BUP3), the log2 fold change is -0.021 (inactive).

On to GOLPH3 (UniProt Q9H4A6), for which the log2 fold change was -0.005 (inactive).

As to HIP1R (UniProt O75146), the log2 fold change was -0.003 (inactive).

For the target GCSH (UniProt P23434), the log2 fold change was -0.049 (inactive).

Take GALNT11 (UniProt Q8NCW6): the log2 fold change is 0.038 (inactive).

Regarding FDPS (UniProt P14324), the log2 fold change was -0.028 (inactive).

Take FEN1 (UniProt P39748): the log2 fold change is 0.039 (inactive).

As to GEMIN5 (UniProt Q8TEQ6), the log2 fold change was 0.033 (inactive).

For HMG20A (UniProt Q9NP66), the log2 fold change was -0.405 (inactive).

On to GALNT2 (UniProt Q10471), for which the log2 fold change is -0.02 (inactive).

With IGF2BP2 (UniProt Q9Y6M1), the log2 fold change was 0.106 (inactive).

For GOLGA8R (UniProt I6L899), the log2 fold change is 0.177 (inactive).

Take GEMIN2 (UniProt O14893): the log2 fold change is 0.012 (inactive).

Consider IFT74 (UniProt Q96LB3), for which the log2 fold change is 0.076 (inactive).

HSPA2 (UniProt P54652): the log2 fold change was 0.041 (inactive).

Take HNRNPK isoform 2 (UniProt P61978): the log2 fold change is 0.003 (inactive).

Consider HNRNPH1 (UniProt P31943), for which the log2 fold change was 0.131 (inactive).

For FIBP (UniProt O43427), the log2 fold change was 0.065 (inactive).
